# Data from ChEMBL document CHEMBL5308504, “Tm Shift (DSF) assay results for EUbOPEN Chemogenomics Library” (2023).
# Values joined by “and” are separate entries in the source; they are usually repeats but may differ in a detail not shown here. Identical values can stand only once.
# Experiments:
# [1] = molecular target: Bromodomain-containing protein 4 (Homo sapiens) (UniProt O60885); conditions: Compound concentration 20.0 uM, Protein concentration 2.0 uM, Result type QC Liability
# [2] = molecular target: T1, Transcription intermediary factor 1-alpha (Homo sapiens) (UniProt O15164); conditions: Compound concentration 20.0 uM, Protein concentration 2.0 uM, Result type QC Liability
# T1 sequence (whole entry): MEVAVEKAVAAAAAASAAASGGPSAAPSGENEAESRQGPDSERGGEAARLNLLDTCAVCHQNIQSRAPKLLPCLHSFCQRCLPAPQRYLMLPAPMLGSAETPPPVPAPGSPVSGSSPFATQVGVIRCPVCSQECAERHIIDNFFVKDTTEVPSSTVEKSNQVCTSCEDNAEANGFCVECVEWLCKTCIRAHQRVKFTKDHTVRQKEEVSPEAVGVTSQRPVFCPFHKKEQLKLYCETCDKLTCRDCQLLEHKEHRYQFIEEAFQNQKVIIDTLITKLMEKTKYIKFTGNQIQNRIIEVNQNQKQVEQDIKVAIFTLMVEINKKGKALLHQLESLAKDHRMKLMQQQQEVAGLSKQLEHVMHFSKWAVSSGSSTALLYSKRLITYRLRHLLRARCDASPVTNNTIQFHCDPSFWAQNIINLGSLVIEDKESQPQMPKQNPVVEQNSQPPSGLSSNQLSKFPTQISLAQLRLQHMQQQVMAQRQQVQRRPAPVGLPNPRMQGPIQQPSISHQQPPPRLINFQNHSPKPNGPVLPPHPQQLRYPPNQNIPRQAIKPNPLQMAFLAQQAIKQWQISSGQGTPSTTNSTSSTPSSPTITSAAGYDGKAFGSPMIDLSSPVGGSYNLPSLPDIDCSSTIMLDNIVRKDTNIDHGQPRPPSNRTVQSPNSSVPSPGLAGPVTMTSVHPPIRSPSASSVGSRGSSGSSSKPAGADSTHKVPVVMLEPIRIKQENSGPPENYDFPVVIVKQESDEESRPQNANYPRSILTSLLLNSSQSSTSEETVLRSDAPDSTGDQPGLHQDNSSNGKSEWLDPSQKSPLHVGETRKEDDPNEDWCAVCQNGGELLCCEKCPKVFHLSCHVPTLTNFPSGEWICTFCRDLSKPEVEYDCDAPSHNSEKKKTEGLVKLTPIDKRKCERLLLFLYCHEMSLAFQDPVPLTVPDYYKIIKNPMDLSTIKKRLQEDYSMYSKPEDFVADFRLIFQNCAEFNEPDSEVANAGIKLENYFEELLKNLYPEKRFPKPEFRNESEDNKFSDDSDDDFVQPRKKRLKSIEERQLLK
Compound,ΔTm [1],ΔTm [2]
Cc1nc2ccc(Cl)cc2c(-c2ccccc2)c1CC(=O)O,-0.84 °C,0.64 °C
O=S(=O)(Nc1ccc(C(O)(C(F)(F)F)C(F)(F)F)cc1)c1cccs1,-2.9 °C,-0.69 °C
COc1cc(C(=O)O)ncc1C#Cc1ccccc1NS(=O)(=O)c1cccc2c(N(C)C)ccnc12,0.26 °C,-2.33 °C
O=C(Cc1ccccc1)Nc1nnc(N2C[C@H]3C[C@@H]2CN3c2cccnn2)s1,-1.06 °C,-2.54 °C
CC(C)(C)c1cc(NC(=O)c2csc(Nc3ccccn3)n2)no1,1.16 °C,1.12 °C
COc1cc(C(=O)NC2CCN(C)CC2)ccc1Nc1ncc(C(F)(F)F)c(NCc2ccc(C)cc2N(C)S(C)(=O)=O)n1,-2.71 °C,-3.38 °C
O=C(Cc1ccccc1)Nc1nnc(N2CC[C@@H]3[C@H]2CN3c2cccnn2)s1,-3.72 °C,-3.22 °C
Cc1cc2c(-c3ccco3)cnc(N[C@H]3CCN(C)C[C@@H]3C(=O)NC3CCCCC3)c2[nH]c1=O,3.29 °C,-2.71 °C
O=C(N[C@H](Cc1ccccc1)C(=O)O)c1cccc(OCc2cccnc2)c1,-1.53 °C,-0.73 °C
CCCN1C(=O)c2ccc(Cl)cc2Nc2ncccc21,0.34 °C,0.51 °C
Cn1ccc(Cn2cnc(-c3ccc(F)cc3)c2-c2ccnc3[nH]ccc23)n1,-1.68 °C,-3.2 °C
C[C@@H](COCCC(=O)N1CCN(c2ncc(C(F)(F)F)cn2)CC1)Nc1cn[nH]c(=O)c1C(F)(F)F,-1.99 °C,-0.95 °C
CCCCNc1ncc2c(-c3ccc(CN4CCN(C)CC4)cc3)cn([C@H]3CC[C@H](O)CC3)c2n1,-3.24 °C,-0.35 °C
CSc1ccc(C[C@@H](C)C(=O)O)cc1Nc1nc(N2CC[C@H](N(C)C)C2)cc(C(F)F)c1C#N,0.52 °C,0.57 °C
O=C(O)CCCCN(CCc1cc(F)ccc1OCc1ccc(-c2ccc(C(F)(F)F)cc2)cc1)Cc1ccc(C(=O)O)cc1,0.73 °C,-0.3 °C
CN1CCN(C(=O)c2ccc3cc2OCCOCCNc2ccn4ncc-3c4n2)CC1,0.71 °C,-0.01 °C
C[S+]([O-])c1ccc(-c2nc(-c3cccc(I)c3)c(-c3ccncc3)[nH]2)cc1 (configuration not stated),-3.51 °C,-2.56 °C
O=C1Nc2ccc(C(=O)c3ccco3)cc2C1=Cc1cc(Cl)c(O)c(Cl)c1,0.79 °C,-3.45 °C
CCN(C)S(=O)(=O)Nc1cccc(-c2ccc3c(NC(=O)C4CC4)n[nH]c3c2)c1,0.55 °C,-0.53 °C
Cc1cc(C)nc(Nc2ncc(C(=O)NCCc3c(C)[nH]c4ccccc34)cn2)c1,-0.8 °C,-1.3 °C
Nc1nccc(-c2c(-c3ccc(F)cc3)ncn2C2CCCCC2)n1,0.24 °C,-0.83 °C
COC(=O)Nc1nc2c(s1)-c1c(c(-c3cccnc3)nn1-c1ccc(C3(N(C)C)CC3)cc1)CC2,-1.63 °C,-3.18 °C
N#Cc1cccc(-c2c[nH]c3ncnc(N4CCOCC4)c23)c1,-2.27 °C,-2.93 °C
CN(c1ccc(C(F)(F)F)cc1)S(=O)(=O)c1ccc(C(=O)Nc2nc(-c3ccccn3)cs2)cc1,6.63 °C,18.6 °C
CCNc1ccc(-c2nn(-c3ccccc3C)c3c2C(C)Cc2nc(NC(=O)OC)sc2-3)cn1 (configuration not stated),-2.96 °C,-3.54 °C
C[C@@H]1Cc2c([nH]c3ccccc23)[C@@H](c2c(F)cc(/C=C/C(=O)O)cc2F)N1CC(C)(C)F,0.36 °C,-0.62 °C

Compound,ΔTm [1],ΔTm [2]
CCc1cnn2c(NCc3ccc[n+]([O-])c3)cc(N3CCCCC3CCO)nc12 (configuration not stated),-0.63 °C,-2.72 °C
COc1cc2ncnc(Nc3ccc(F)c(Cl)c3)c2cc1OCCN(C)C[C@H](C)O,-3.09 °C,-1.09 °C
CCCS(=O)(=O)Nc1ccc(F)c(Nc2ncnc3cnc(-n4cnc(C)c4)nc23)c1F,-2.57 °C,-1.9 °C
O=C1Nc2ccc(I)cc2/C1=C/c1cc(Br)c(O)c(Br)c1,-0.9 °C,-2.17 °C
COCCCS(=O)(=O)c1cc(C)c(-c2ccc(F)c3c2CC[C@H]3Oc2ccc3c(c2)OC[C@H]3CC(=O)O)c(C)c1,-0.25 °C,-0.22 °C
CS(=O)(=O)c1cc(C2(NC(=O)c3cncc4c3cnn4-c3ccc(F)cc3)CC2)ccn1,-1.64 °C,0.27 °C
Cc1nc2cccnc2n2c(-c3cc([C@@]4(O)CCCOC4)ccc3Cl)nnc12,-1.99 °C,0.37 °C
O=C(Nc1ccnc(NC(=O)C2CC2)c1)c1c(Cl)cccc1Cl,-1.81 °C,-3.69 °C
Cc1c(N2CCCC2)nc2ccc(Br)cc2c1C(=O)NC[C@H](CCC(=O)O)c1ccccc1Cl,-0.88 °C and -3.16 °C,0.3 °C and -2.24 °C
COc1cc(C(=O)NCCOCCOCCOCCC(=O)Nc2cccc3c2C(=O)N(C2CCC(=O)NC2=O)C3=O)ccc1Nc1ncc(C(F)(F)F)c(Oc2cccc3c2C(=O)CC3)n1 (configuration not stated),-4.34 °C,0.52 °C
CCN(CC)C/C=C/C(=O)Nc1cc2c(Nc3ccc(F)c(Cl)c3)ncnc2cc1OCC1CC1,-1.26 °C,-0.54 °C
CCOc1ccc(S(=O)(=O)Nc2ccc(Cl)cc2C#Cc2cnc(C(=O)O)cc2OC)c2ncccc12,-1.6 °C,0.27 °C
COc1cc2c(cc1CC=C(C)C)C(=O)C[C@@H](c1ccc(O)cc1)O2,0.4 °C,0.63 °C
Cn1cncc1-c1cn(-c2cccc(C(=O)Nc3cccc(C(F)(F)F)c3)c2)nn1,-2.66 °C,-0.32 °C
Cc1ncsc1-c1ccc(CNC(=O)[C@@H]2C[C@H](O)CN2C(=O)[C@@H](NC(=O)C2(F)CC2)C(C)(C)C)c(OCCOc2ccc(CN3CCN(c4cc(-c5ccccc5O)nnc4N)CC3)cc2)c1 (relative stereo),14.5 °C,1.57 °C
Cc1cc(Cn2c(N3CC4(CNC4)C3)nc3cc(Cl)cc(N4CCN(C)CC4)c32)cc(C)c1F,-0.27 °C,0.27 °C
C=CC(=O)Nc1cccc(C(=O)Nc2ccc(Nc3cc(-c4c(-c5ccc(F)cc5)nc(SC)n4C)ccn3)cc2)c1,-0.7 °C,-0.89 °C
CNc1nc(Nc2ccc(C(=O)N3CCOCC3)cc2OC)ncc1Cl,-0.71 °C,-2.04 °C
CCc1nc(-c2cccc(C)c2)c(-c2ccnc(NC(=O)c3ccccc3)c2)s1,-1.99 °C,-1.26 °C
CC(=O)c1c(C)c2cnc(Nc3ccn(C)n3)nc2n(C2CCCC2)c1=O,-0.76 °C,-2.16 °C
Cc1cc(S(=O)(=O)N2CC(C)(C)c3cc(-c4ccc(C(F)(F)F)cc4)ccc32)ccc1OCC(=O)O,0.64 °C,0.9 °C
COc1ccc(-c2csc(NC(=O)[C@H]3CCCCN3S(=O)(=O)c3ccc(C)cc3)n2)cc1,3.35 °C,-0.04 °C
Cc1nsc(Nc2cnc(C(F)(F)F)cn2)c1C(=O)Nc1ccc(O[C@H]2CCCN(CC(F)(F)F)C2)nc1,1.66 °C,-2.89 °C
CCCCCCC(Sc1nc(Cl)cc(NCc2ccc(-c3ccccc3)cc2)n1)C(=O)O (configuration not stated),-1.48 °C,0.51 °C
CCCCC/C=C/C=C1/C(=O)C=C[C@@H]1C/C=C\CCCC(=O)O,-4.89 °C,-1.14 °C
Cc1cn(CCN2CCN(c3ccccc3-c3cc(C#N)cc(C(=O)NCCCN4CCCC4)c3)CC2)c2ccccc12,-2.78 °C,-1.92 °C

Compound,ΔTm [1],ΔTm [2]
CCn1c(CNC(=O)c2ncc(C)nc2N)[n+](CC)c2ccc(C(=O)N(C)CCN(C)C)cc21,-1.53 °C,-0.01 °C
CN1CCN(C(=O)c2ccc(N(C)c3ncc(C(F)(F)F)c(N[C@@H]4CCC[C@@H]4C(N)=O)n3)cc2)CC1,-1.86 °C,0.25 °C
Nc1ncnc2[nH]c(-c3ccccc3)nc12,-1.11 °C,-2.07 °C
CC(C)Nc1ncnc2cc(OCc3cccc([S@@](C)(=N)=O)c3)c(Br)cc12,0.34 °C,0.14 °C
COc1cc2ncnc(N[C@H](C)c3ccccc3)c2cc1OC1CCN(S(C)(=O)=O)CC1,-3.35 °C,-1.88 °C
Cc1c(N2CCNCC2)nc2ccc(Br)cc2c1C(=O)NC[C@H](CCC(=O)O)c1ccccc1Cl,-1.62 °C,-1.51 °C
O=C(O)CCCCCC[C@@H]1C(=O)NC(=O)N1CCC(O)C1CCCCC1 (some centres not stated),-1.84 °C,-0.56 °C
C/C=C1\C(=O)CC2C3CCC4=CC(=O)CC[C@]4(C)C3CC[C@]12C (some centres not stated),-2.62 °C,-2.32 °C
CNC(=O)COc1cc2cc(Nc3nc(N4C[C@H](C)C[C@H](C)C4)ncc3Cl)ccc2n(C)c1=O,-0.33 °C,0.23 °C
Cc1c(NC(=O)COc2ccc(Cl)cc2C(=O)c2cc(F)cc(C(F)(F)F)c2)ccc(C(=O)O)c1F,-0.11 °C and -0.42 °C,0.4 °C and 0.46 °C
COc1cccc(CNc2ccc(S(=O)(=O)Nc3nc4ccccc4s3)cc2)c1O,0.58 °C,0.53 °C
CCn1ccc(Nc2ncc3c(n2)-c2c(nn(C)c2-c2ccc(-c4cnn(C)c4)cc2Cl)CC3)n1,-1.73 °C,-2.64 °C
N#CN1CC[C@H](C(=O)Nc2nc3c(s2)CN(C(=O)CN=[N+]=[N-])CC3)C1,-0.19 °C,-1.13 °C
NC(=O)c1ccccc1Nc1nc(-c2ccc(N3CCOCC3)cc2)cc2ncccc12,-2.32 °C,-2.3 °C
CCN(C)C(=O)c1ccc2c(c1)NC(=O)/C2=C(\NC1CCN(C)CC1)c1ccccc1,0.55 °C,0.21 °C
NC(=O)C1CCCc2c1[nH]c1ccc(Cl)cc21 (configuration not stated),-1.42 °C,-1.04 °C
COc1cc(-c2cc3ncccc3c(O[C@@H](C)[C@H]3CNC(=O)C3)n2)cc(OC)c1OC,1.39 °C,0.27 °C
Cc1nc2ccccc2c(-c2ccc3c4c(ccnc24)CCO3)c1[C@H](OC(C)(C)C)C(=O)O,-1.5 °C,0.24 °C
C=C(F)C(=O)N1CCN(c2nc(OC[C@@H]3CCCN3C)nc3c2CCN(c2cccc4cccc(Cl)c24)C3)C[C@@H]1CC#N,0.05 °C,-0.78 °C
O=C(O)c1cc2cc(Cc3cccnc3)ccc2o1,-1.5 °C,-0.74 °C
COc1cc(-c2cc3ncccc3c(OC[C@H]3CNC(=O)C3)n2)cc(OC)c1OC1CCOCC1,-1.76 °C,-2.27 °C
Cc1ccc(-n2nc(C(C)(C)C)cc2NC(=O)Nc2ccccc2F)cc1,-1.72 °C,-1.64 °C
COc1cc2nc([C@@H]3CCCS(=O)(=O)C3)n(C)c2cc1NC(=O)c1cccc(C(C)(F)F)n1,0.39 °C,0.7 °C
N#Cc1c(SCc2csc(-c3ccc(Cl)cc3)n2)nc(N2CCCC2)c(C#N)c1-c1ccc(OCCO)cc1,-0.25 °C,0.42 °C
